Data: article PMC7862700, “An all-to-all approach to the identification of sequence-specific readers for epigenetic DNA modifications on cytosine”

What was measured:
Test in all cases: DAPPL (digital affinity profiling via proximity ligation, sequencing); 10 mM Tris-HCl pH 7.5, 50 mM NaCl, 1 mM DTT, 4% glycerol, room temperature, 30 min; GST-TFs on glutathione beads, 16-mer random dsDNA library, 0.1% formaldehyde crosslink after washing; high values mean tight binding
Details in all cases: protein: recombinant; tags: N-terminal GST; dsDNA, one strand shown
FEV = target: T1, FEV (Homo sapiens, UniProt Q99581 1-238)
T1 sequence: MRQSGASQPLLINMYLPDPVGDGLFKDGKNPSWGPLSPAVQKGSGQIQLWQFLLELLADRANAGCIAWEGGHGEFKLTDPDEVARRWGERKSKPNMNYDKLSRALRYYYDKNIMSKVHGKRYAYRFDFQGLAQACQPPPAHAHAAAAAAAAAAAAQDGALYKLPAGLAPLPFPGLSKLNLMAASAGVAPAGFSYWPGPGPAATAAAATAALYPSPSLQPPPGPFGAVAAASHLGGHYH
How it was run: (§1)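 Pools of DNA-barcoded human transcription factors, expressed in yeast as GST fusions on glutathione beads and combined with a tag-only sample, were incubated with 200 nmole of a 16-mer random double-stranded DNA library. Incubation took 30 min at room temperature in Tris/NaCl/DTT/glycerol buffer and was followed by washing, 0.1% formaldehyde crosslinking, proximity ligation (BsaI/T4 ligase, 1 h, 37 °C), PCR amplification and sequencing on an Illumina NextSeq500. Binding signal is the ratio of a hexamer's read frequency for a factor to its frequency for the tag-only sample.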

ETV5 = ETV5 (Homo sapiens, UniProt P41161 1-510)
Sequence of ETV5 (P41161 whole entry): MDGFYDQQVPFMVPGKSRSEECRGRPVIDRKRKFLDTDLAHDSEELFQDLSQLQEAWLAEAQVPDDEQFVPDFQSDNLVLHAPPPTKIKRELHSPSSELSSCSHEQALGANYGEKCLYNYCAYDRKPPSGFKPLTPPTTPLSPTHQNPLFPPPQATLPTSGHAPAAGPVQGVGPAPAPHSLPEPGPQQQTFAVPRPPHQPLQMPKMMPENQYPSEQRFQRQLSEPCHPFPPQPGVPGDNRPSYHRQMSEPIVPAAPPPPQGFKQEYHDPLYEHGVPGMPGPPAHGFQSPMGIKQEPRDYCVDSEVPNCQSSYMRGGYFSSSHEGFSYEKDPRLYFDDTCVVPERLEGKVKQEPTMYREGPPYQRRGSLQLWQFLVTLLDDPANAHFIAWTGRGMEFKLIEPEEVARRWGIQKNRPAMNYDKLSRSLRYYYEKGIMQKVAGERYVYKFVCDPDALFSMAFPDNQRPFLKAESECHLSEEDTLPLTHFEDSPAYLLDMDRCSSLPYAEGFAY
How it was run: as §1

SPIC = target: T2, SPIC (Homo sapiens, UniProt Q8N5J4 1-248)
T2 sequence: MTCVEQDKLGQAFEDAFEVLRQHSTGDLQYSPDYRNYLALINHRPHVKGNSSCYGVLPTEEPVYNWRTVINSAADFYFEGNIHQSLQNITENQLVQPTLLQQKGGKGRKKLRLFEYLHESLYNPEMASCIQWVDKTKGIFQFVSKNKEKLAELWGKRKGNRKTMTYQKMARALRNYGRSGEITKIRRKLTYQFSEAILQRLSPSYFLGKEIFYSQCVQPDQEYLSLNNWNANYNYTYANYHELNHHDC
How it was run: as §1

ELF4 = ELF4 (Homo sapiens, UniProt Q99607 1-663)
Sequence of ELF4 (Q99607 whole entry): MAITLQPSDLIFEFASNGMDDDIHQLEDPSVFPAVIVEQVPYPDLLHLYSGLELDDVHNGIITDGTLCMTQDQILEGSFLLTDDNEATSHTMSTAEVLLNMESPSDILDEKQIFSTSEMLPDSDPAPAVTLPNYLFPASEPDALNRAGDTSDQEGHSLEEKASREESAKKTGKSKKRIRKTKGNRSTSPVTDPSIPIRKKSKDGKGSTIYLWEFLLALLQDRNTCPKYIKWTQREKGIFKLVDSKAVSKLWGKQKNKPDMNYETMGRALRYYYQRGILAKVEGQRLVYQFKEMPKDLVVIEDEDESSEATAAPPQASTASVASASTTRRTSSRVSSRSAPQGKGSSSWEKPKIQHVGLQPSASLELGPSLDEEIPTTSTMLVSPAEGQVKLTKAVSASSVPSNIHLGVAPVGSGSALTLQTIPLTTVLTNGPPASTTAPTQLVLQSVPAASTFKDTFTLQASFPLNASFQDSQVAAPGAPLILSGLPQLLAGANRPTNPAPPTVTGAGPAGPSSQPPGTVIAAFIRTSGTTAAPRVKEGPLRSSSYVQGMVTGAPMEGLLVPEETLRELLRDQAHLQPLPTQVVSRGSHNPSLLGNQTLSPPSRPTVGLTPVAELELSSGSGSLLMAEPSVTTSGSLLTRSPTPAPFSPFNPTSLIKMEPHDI
How it was run: as §1

ELK4 = target: T3, ELK4 (Homo sapiens, UniProt P28324-2 1-405)
T3 sequence: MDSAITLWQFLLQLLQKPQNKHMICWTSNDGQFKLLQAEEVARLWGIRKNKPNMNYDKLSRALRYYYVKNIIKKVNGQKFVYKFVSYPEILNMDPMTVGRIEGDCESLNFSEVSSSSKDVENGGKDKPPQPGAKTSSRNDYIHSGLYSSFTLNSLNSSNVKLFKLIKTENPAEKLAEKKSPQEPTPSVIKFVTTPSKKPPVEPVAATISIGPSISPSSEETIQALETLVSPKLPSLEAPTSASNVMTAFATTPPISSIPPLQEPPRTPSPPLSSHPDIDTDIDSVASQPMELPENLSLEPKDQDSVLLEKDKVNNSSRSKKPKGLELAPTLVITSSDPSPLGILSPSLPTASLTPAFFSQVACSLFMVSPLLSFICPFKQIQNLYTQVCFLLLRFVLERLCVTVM
How it was run: as §1

ETV2 = target: T4, ETV2 (Homo sapiens, UniProt O00321 1-342)
T4 sequence: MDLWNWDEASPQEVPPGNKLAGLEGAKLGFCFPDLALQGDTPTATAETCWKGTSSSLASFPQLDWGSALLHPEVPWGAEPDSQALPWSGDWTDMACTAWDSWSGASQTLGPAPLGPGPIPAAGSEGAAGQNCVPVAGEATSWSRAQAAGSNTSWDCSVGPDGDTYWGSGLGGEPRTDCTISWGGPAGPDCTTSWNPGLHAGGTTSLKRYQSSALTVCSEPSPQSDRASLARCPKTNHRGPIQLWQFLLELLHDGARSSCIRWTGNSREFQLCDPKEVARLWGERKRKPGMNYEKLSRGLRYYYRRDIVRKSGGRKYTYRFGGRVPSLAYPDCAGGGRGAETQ
How it was run: as §1

ELF3 = target: T5, ELF3 (Homo sapiens, UniProt P78545 1-371)
T5 sequence: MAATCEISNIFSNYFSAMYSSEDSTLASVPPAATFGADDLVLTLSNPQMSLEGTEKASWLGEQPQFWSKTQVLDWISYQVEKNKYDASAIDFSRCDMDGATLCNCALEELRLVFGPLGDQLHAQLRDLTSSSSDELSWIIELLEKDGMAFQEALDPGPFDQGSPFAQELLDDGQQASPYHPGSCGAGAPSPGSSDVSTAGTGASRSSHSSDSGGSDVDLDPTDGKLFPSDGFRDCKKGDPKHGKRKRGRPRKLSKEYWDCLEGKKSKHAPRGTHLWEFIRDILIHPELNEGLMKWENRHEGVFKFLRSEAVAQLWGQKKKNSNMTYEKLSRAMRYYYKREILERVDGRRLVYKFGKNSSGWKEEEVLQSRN
How it was run: as §1

ETV1 = ETV1 (Homo sapiens, UniProt P50549 1-477)
Sequence of ETV1 (P50549 whole entry): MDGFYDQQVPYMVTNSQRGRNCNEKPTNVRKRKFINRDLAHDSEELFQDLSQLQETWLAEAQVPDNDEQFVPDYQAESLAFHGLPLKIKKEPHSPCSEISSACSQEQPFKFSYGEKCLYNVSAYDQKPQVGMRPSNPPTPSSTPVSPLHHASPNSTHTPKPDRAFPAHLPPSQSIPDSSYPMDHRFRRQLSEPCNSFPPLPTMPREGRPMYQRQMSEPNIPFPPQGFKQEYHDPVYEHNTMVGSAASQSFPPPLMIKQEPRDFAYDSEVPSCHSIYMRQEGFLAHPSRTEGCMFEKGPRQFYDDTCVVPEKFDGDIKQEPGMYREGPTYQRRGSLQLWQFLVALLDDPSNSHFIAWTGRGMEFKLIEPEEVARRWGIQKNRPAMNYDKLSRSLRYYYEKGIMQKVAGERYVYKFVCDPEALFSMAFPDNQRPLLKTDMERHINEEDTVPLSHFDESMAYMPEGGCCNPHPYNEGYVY
How it was run: as §1

Row | Sequence | binding signal (FEV) | binding signal (ETV5) | binding signal (SPIC) | binding signal (ELF4) | binding signal (ELK4) | binding signal (ETV2) | binding signal (ELF3) | binding signal (ETV1)
1 | CATTCA | 1.01 fold enrichment (6-mer frequency, TF over GST control) | 1.12 fold enrichment (6-mer frequency, TF over GST control) | 1.01 fold enrichment (6-mer frequency, TF over GST control) | 1.11 fold enrichment (6-mer frequency, TF over GST control) | 1.09 fold enrichment (6-mer frequency, TF over GST control) | 1.03 fold enrichment (6-mer frequency, TF over GST control) | 1.06 fold enrichment (6-mer frequency, TF over GST control) | 1.15 fold enrichment (6-mer frequency, TF over GST control)
2 | CAACTG | 1.14 fold enrichment (6-mer frequency, TF over GST control) | 1.11 fold enrichment (6-mer frequency, TF over GST control) | 1.13 fold enrichment (6-mer frequency, TF over GST control) | 1.07 fold enrichment (6-mer frequency, TF over GST control) | 1.21 fold enrichment (6-mer frequency, TF over GST control) | 1.23 fold enrichment (6-mer frequency, TF over GST control) | 1.26 fold enrichment (6-mer frequency, TF over GST control) | 1.19 fold enrichment (6-mer frequency, TF over GST control)
3 | TGTCAC | 1.2 fold enrichment (6-mer frequency, TF over GST control) | 1.15 fold enrichment (6-mer frequency, TF over GST control) | 1.31 fold enrichment (6-mer frequency, TF over GST control) | 1.22 fold enrichment (6-mer frequency, TF over GST control) | 1.25 fold enrichment (6-mer frequency, TF over GST control) | 1.24 fold enrichment (6-mer frequency, TF over GST control) | 1.2 fold enrichment (6-mer frequency, TF over GST control) | 1.18 fold enrichment (6-mer frequency, TF over GST control)
4 | CACAAT | 1.06 fold enrichment (6-mer frequency, TF over GST control) | 1.1 fold enrichment (6-mer frequency, TF over GST control) | 1.13 fold enrichment (6-mer frequency, TF over GST control) | 1.09 fold enrichment (6-mer frequency, TF over GST control) | 1.12 fold enrichment (6-mer frequency, TF over GST control) | 1.06 fold enrichment (6-mer frequency, TF over GST control) | 1.19 fold enrichment (6-mer frequency, TF over GST control) | 1.09 fold enrichment (6-mer frequency, TF over GST control)
5 | TCCGGG | 1.36 fold enrichment (6-mer frequency, TF over GST control) | 1.69 fold enrichment (6-mer frequency, TF over GST control) | 1.63 fold enrichment (6-mer frequency, TF over GST control) | 1.41 fold enrichment (6-mer frequency, TF over GST control) | 1.37 fold enrichment (6-mer frequency, TF over GST control) | 1.5 fold enrichment (6-mer frequency, TF over GST control) | 1.41 fold enrichment (6-mer frequency, TF over GST control) | 1.59 fold enrichment (6-mer frequency, TF over GST control)
6 | ATGTAG | 1.02 fold enrichment (6-mer frequency, TF over GST control) | 1.08 fold enrichment (6-mer frequency, TF over GST control) | 1.09 fold enrichment (6-mer frequency, TF over GST control) | 1.1 fold enrichment (6-mer frequency, TF over GST control) | 1.15 fold enrichment (6-mer frequency, TF over GST control) | 1.03 fold enrichment (6-mer frequency, TF over GST control) | 1.06 fold enrichment (6-mer frequency, TF over GST control) | –
7 | GCCACT | 1.31 fold enrichment (6-mer frequency, TF over GST control) | 1.2 fold enrichment (6-mer frequency, TF over GST control) | 1.12 fold enrichment (6-mer frequency, TF over GST control) | 1.21 fold enrichment (6-mer frequency, TF over GST control) | 1.24 fold enrichment (6-mer frequency, TF over GST control) | 1.15 fold enrichment (6-mer frequency, TF over GST control) | 1.1 fold enrichment (6-mer frequency, TF over GST control) | 1.22 fold enrichment (6-mer frequency, TF over GST control)
8 | CACCAT | 1.05 fold enrichment (6-mer frequency, TF over GST control) | 1.11 fold enrichment (6-mer frequency, TF over GST control) | 1.06 fold enrichment (6-mer frequency, TF over GST control) | 1.12 fold enrichment (6-mer frequency, TF over GST control) | 1.21 fold enrichment (6-mer frequency, TF over GST control) | 1.17 fold enrichment (6-mer frequency, TF over GST control) | 1.1 fold enrichment (6-mer frequency, TF over GST control) | 1.08 fold enrichment (6-mer frequency, TF over GST control)
